Measured values as given in PubChem BioAssay (NCI).
Values joined by “and” are separate entries in the source; they are usually repeats but may differ in a detail not shown here. Identical values can stand only once. About 83,000 compounds went through this panel and 20% of them were active in at least one assay; those are over-represented in the sample as a whole.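 Each cell line was grown in a 96-well plate and treated with one concentration of compound for 48 hours. Values below 10 were considered active.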 A number with no mark means an inactive call. Active and inactive are the calls of the source.

Test system: MCF7 breast
Assay: NCI-60 one-dose screen, 48 h (100 = growth as untreated, 0 = no growth, -100 = all killed)
Settings: 10 µM unless noted

Row | SMILES | growth
1 | C=CC[PH+](c1ccccc1)c1ccccc1.C=CC[PH+](c1ccccc1)c1ccccc1.[Pt+2].[S-]c1ncccn1.[S-]c1ncccn1 | 17.2%
2 | CC(=O)Nc1nc2c(s1)C1=CC[C@H]3[C@@H]4CC[C@H](OC(C)=O)[C@@]4(C)CC[C@@H]3[C@@]1(C)CC2 | 44.1%
3 | C[C@]12CCC(=O)C[C@@H]1CC[C@@H]1[C@@H]2CC[C@]2(C)[C@@H](OC(=O)N(CCCl)N=O)CC[C@@H]12 | 47.7%
4 | C[N+]1(C)CCCC1c1cccnc1 (stereo unspecified) | 90.9%
5 | O=[N+]([O-])c1cc(Br)c(O)c(Br)c1 | 94.3%
6 | Nc1ccc(S(=O)(=O)F)cc1 | 106%
7 | Cc1cc(N(CCCl)CCCl)ccc1/C=N\NC(=O)c1cccnc1 | 50.4% and 59.7%
8 | CNC(=O)O/N=C(\SC)C(=O)N(C)C | 103%
9 | N#CC(C#N)=Cc1cccc(F)c1 | 101%
10 | CCC1(CCSC#N)C(=O)NC(=O)NC1=O | 91.2%

Test system: HCT-116 colon
Assay: as above
Settings: 10 µM unless noted

Row | SMILES | growth
11 | C[C@@]12CCCc3coc(c31)C(=O)c1cc3c(cc12)C(=O)C1=C(NCCS1(=O)=O)C3=O | -16.5% (active)
12 | C=CC[PH+](c1ccccc1)c1ccccc1.C=CC[PH+](c1ccccc1)c1ccccc1.[Pt+2].[S-]c1nc2ccccc2[nH]1.[S-]c1nc2ccccc2[nH]1 | -29.7% (active)
13 | Cc1cc[c-]cc1.Fc1c[c-]c(-c2ccccn2)c(F)c1.[Pt+2].c1ccc([PH+](c2ccccc2)c2ccccn2)cc1 | 35%
14 | C#Cc1cccc(Nc2nc(Cl)nc3cc(NC(=O)CF)ccc23)c1 | 42.4%
15 | CC[C@H](C)[C@H](NC(=O)c1ncccn1)C(=O)N(C)[C@H](C[C@@H](OC(C)=O)c1nc(C(=O)N[C@@H](Cc2ccccc2)C[C@H](C)C(=O)OC)cs1)C(C)C | 2.48% (active)
16 | Cc1cc(Br)c([N+](=O)[O-])cc1[N+](=O)[O-] | 20.5%
17 | COc1cc(C=C2C(=O)NC(=O)NC2=O)ccc1O | 102%
18 | Oc1cc(N2CC2)c(O)cc1N1CC1 | 6.02% (active)
19 | C[C@]12CCc3sc(Nc4ccc(O)cc4)nc3C1=CC[C@@H]1[C@@H]2CC[C@]2(C)C(=O)CC[C@@H]12 | -72.4% (active)
20 | CN1CCc2cc3c(cc2C1O)OCO3 (stereo unspecified) | 104% and 101%
21 | N#CC(NC(=O)CCl)=C(Cl)Cl | -41.4% (active)
22 | CC[C@@H](C)C(=O)O[C@H]1[C@H](O)[C@H]2[C@@H](CN3C[C@@H](C)CC[C@H]3[C@@]2(C)O)[C@@H]2C[C@]34O[C@]5(O)[C@@H](OC(=O)[C@@](C)(O)CC)CC[C@@]3(C)[C@@H]5[C@@H](OC(C)=O)[C@@H](OC(C)=O)[C@H]4[C@@]21O | 98.1%
23 | CCC1(NC(=O)c2cc(F)c(F)c(F)c2F)C(=O)NC(=O)N(C(C)C)C1=O (stereo unspecified) | 99%
24 | O=C1NC(=O)C(=C/C=C/c2ccccc2)C(=O)N1 | -78.5% (active)
25 | C[C@]12CCC3[C@@H](C[C@@H]4SC(Nc5ccccc5)=N[C@@]45CC(=O)CC[C@]35C)[C@@H]1CCC2=O (stereo partly specified) | -85.5% (active)
26 | CCCCOCCOP(=O)(OCCOCCCC)OCCOCCCC | 115%
27 | Cc1cc[c-]cc1.Fc1c[c-]c(-c2ccccn2)c(F)c1.N#CCC[PH+](CCC#N)c1ccccc1.[Pt+2] | 19.1%
28 | CCN(CC)CCn1c(=O)n(C)c2ccccc21 | 111%

Row | SMILES | growth
29 | COc1cc2c(cc1OC)[C@@H]1C(=O)c3ccc4c(c3O[C@@H]1CO2)C[C@H](C(C)C)O4 | 39.4%
30 | COC(=O)C12C3C4C1C1C2C3C41NC(=O)c1csc([C@@H](C[C@H](C(C)C)N(C)C(=O)[C@@H](NC(=O)[C@H]2CCCCN2C)C2CC2)OC(C)=O)n1 (stereo partly specified) | 2.94% (active)
31 | CC[C@H](CC[C@@H](C)[C@H]1CC[C@H]2[C@@H]3CC[C@H]4C[C@]5(CC[C@]4(C)[C@H]3CC[C@]12C)OO[C@](C)(C(F)(F)F)O5)C(C)C | 98.3%
32 | CC(C)CCC1C(=O)NC(=O)NC1=O | 98.1%
33 | CN1CCC2(CC1)C(C#N)C(=O)NC(=O)C2C#N (stereo unspecified) | 93.3%
34 | CC(=O)c1cccc(S(=O)(=O)F)c1 | 92.1%
35 | ClCc1ccc(Cl)c(Cl)c1 | 96.1%
36 | COc1cc2c(cc1OC)-c1c3c(cc4c1[C@@H](C2)N(C)CC4)OCO3 | 16.1%
37 | C=CC[PH+](c1ccccc1)c1ccccc1.C=CC[PH+](c1ccccc1)c1ccccc1.[Pt+2].[S-]c1ncccn1.[S-]c1ncccn1 | -43.8% (active)
38 | CC(=O)Nc1nc2c(s1)C1=CC[C@H]3[C@@H]4CC[C@H](OC(C)=O)[C@@]4(C)CC[C@@H]3[C@@]1(C)CC2 | 39.8%
39 | C[C@]12CCC(=O)C[C@@H]1CC[C@@H]1[C@@H]2CC[C@]2(C)[C@@H](OC(=O)N(CCCl)N=O)CC[C@@H]12 | 25.9%
40 | C[N+]1(C)CCCC1c1cccnc1 (stereo unspecified) | 92.5%
41 | O=[N+]([O-])c1cc(Br)c(O)c(Br)c1 | 97.3%
42 | Nc1ccc(S(=O)(=O)F)cc1 | 100%
43 | Cc1cc(N(CCCl)CCCl)ccc1/C=N\NC(=O)c1cccnc1 | 84% and 79.2%
44 | CNC(=O)O/N=C(\SC)C(=O)N(C)C | 105%
45 | N#CC(C#N)=Cc1cccc(F)c1 | 108%
46 | CCC1(CCSC#N)C(=O)NC(=O)NC1=O | 94.1%
